# Screening data deposited in PubChem by several laboratories.
# A selection: hits, their analogues and other compounds. The true share with any hit is near 1.4%.
# H9c2 protect: myocardial damage modulation in H9c2 cells; actives 0.63% (n = 360,000); AID 588492; protection from H2O2 cell death, % at 20 µM; H9c2 cardiomyocytes, H2O2 injury protection, ATPLite, 2 h;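 active means compounds giving at least 50% protection of heart cells from peroxide-induced death in the single-dose screen, raw or plate-pattern-corrected value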;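 further: 0% = DMSO wells with peroxide and 100% = DMSO wells without peroxide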
# CR mimetic SO: caloric restriction mimetics inhibiting age-related superoxide in yeast; S. cerevisiae aged cells, superoxide DHE fluorescence; stronger effect = lower value; AID 2690; superoxide response (% of plate mean), % at 10 µM; actives 0.18% (n = 330,000);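 active means superoxide response under a set limit, about three screen SD below normal, cut at about 65% in these data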;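 further: yeast aged for seven days with compound at 30 °C before DHE staining; 100% = average MFI of all compound-treated wells on the plate with controls excluded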
# V-ATPase pHluor: alters yeast V-ATPase proton transport; S. cerevisiae, pHLuorin cytosolic pH fluorescence; actives 0.37% (n = 350,000); response, % at 10 µM; in the data active means response mostly above about 7.3%, no sharp cut-off; inactive means mostly below about 5.4%; further: actives read high
# beta cell repl: induces beta-cell replication in MIN6 cells. MIN6 cells proliferation, ATPlite luminescence, 48 h; cells starved in 0.2% serum; 100% = growth in 10% serum. AID 2380. actives 0.29% (n = 330,000). proliferation, % at 10 µM;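 active means compounds whose signal lies at least 3.5 SD above the mean of all wells on their plate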;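 further: 0% = DMSO-treated cells in low-serum medium and 100% = 10% serum control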
# HSV augment: HSV replication enhancement. HSV replication augmentation in cells, fold increase. maximum fold increase. actives 0.005% (n = 220,000). AID 1956; in the data active means maximum fold increase above about 1.5; tested in PC3 cells
# pCIP destab: p/CIP protein destabilization | decrease of EGFP signal, % at 10 µM | F442A p/CIP-EGFP cells, EGFP fluorescence, 16 h | Q05BA5 | AID 1984 | actives 0.01% (n = 290,000);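 active means EGFP signal decrease of at least 30% at 10 µM or well 3 SD below plate mean, unless failing retest; inactive means the rest, including hits failing retest or dose response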
# Target sequence (Q05BA5 1-1403): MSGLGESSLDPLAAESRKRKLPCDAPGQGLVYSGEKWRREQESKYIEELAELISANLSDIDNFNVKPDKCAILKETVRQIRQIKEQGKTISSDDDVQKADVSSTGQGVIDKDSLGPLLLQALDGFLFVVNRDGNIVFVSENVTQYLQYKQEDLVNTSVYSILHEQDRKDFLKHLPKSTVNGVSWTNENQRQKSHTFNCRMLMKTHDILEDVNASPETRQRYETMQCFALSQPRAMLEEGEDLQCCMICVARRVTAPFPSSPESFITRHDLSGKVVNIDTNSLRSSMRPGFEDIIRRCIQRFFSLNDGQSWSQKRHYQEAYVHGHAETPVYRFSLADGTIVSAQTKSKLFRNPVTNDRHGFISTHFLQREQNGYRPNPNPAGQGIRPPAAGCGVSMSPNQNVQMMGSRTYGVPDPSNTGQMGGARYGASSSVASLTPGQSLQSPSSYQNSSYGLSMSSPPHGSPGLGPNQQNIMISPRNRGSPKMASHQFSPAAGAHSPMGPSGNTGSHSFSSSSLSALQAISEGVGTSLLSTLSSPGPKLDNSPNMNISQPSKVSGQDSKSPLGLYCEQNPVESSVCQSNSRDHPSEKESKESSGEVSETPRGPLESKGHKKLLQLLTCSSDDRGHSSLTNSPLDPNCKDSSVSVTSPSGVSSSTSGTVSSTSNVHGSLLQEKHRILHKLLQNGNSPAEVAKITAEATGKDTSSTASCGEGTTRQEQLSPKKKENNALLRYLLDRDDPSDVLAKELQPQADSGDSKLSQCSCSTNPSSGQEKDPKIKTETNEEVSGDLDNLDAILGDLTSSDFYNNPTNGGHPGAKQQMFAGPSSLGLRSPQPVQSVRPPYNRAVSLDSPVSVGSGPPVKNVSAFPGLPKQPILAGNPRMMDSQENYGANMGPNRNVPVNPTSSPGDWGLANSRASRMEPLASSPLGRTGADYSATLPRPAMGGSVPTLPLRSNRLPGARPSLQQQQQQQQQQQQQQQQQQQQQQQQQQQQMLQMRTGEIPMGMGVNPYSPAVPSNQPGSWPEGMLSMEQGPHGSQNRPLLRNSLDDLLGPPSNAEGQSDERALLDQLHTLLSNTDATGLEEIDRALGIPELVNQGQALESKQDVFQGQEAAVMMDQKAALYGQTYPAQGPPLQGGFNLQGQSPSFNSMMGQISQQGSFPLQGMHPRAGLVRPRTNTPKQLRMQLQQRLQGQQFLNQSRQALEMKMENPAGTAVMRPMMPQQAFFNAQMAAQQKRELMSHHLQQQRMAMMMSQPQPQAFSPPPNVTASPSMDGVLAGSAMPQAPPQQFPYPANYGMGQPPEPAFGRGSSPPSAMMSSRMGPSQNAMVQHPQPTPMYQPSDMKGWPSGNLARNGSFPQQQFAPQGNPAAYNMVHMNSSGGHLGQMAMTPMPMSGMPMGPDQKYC
# * hit, by the source's call; i = inactive; ? = inconclusive; · = not tested or not shown.
SMILES,H9c2 protect,CR mimetic SO,V-ATPase pHluor,beta cell repl,HSV augment,pCIP destab
Cc1[nH]c2ccccc2c1/C=N/NC(=O)c1cc(-c2ccccc2)n[nH]1,55*,112,0,-2,i,7
Cc1ccc(NC(=O)CSc2nc3ccc(Nc4nc(N5CCOCC5)nc(N5CCOCC5)n4)cc3s2)cc1,-7,85,4,-6,·,-11
Cc1cc(C)c(S(=O)(=O)ON2C(=O)c3ccccc3C2=O)cc1C,-9,116,-1,-1,i,-3
COc1cccc(CC(=O)Nc2cc(S(=O)(=O)N3CCOCC3)ccc2OC)c1,1,·,-1,-3,·,·
CCOC(=O)C1CCCN(C(=O)CCC(=O)Nc2ccc3nc(N4CCOCC4)cc(C)c3c2)C1 (configuration not stated),59*,97,-5,-2,·,-1
CNC(=O)c1[nH]cnc1C(=O)NCC(=O)OCc1ccccc1,18,104,1,-1,·,-7
Cc1sc2nc(NCCO)[nH]c(=O)c2c1C,72*,96,-2,-4,i,-6
CCC/C=C/c1ccc(CN2C(CC(C)C)C(=O)N(Cc3cn(CCC4OCCCO4)nn3)CCS2(=O)=O)cc1 (configuration not stated),0,·,0,·,·,·
O=C(C1CCOCC1)N1CCCC(N2CCN(c3cccc(C(F)(F)F)c3)CC2)C1 (configuration not stated),0,103,-1,2,·,-10
NC(=O)c1nsc(C(=O)N(Cc2ccco2)C(C(=O)NCc2ccccc2)c2ccc(O)cc2)c1N (configuration not stated),58*,99,3,0,·,-8
COc1ccc(-c2nn(-c3ccccc3)cc2/C=C/C(=O)N2CCN(c3ccccn3)CC2)cc1,68*,80,8,-2,i,-1
CCCCn1c(OC(=S)N(CC)CC)cc(C)nc1=S,-6,·,·,·,·,·
Cc1ccc(NC(=O)Nc2ccnc(-c3cccnc3)n2)cc1,78*,103,0,2,i,-23
CCCN1CCN(C(=O)CCc2nnc3ccc(N4CCN(c5cccc(OC)c5)CC4)nn23)CC1,55*,101,-4,-4,·,3
CCOC(=O)C1=c2s/c(=C\c3cccnc3)c(=O)n2C(N)=C(C(=O)OC)C1c1cccnc1 (configuration not stated),46,117,1,3,i,-6
COc1cc2nc(Nc3ccc(F)cc3)nc(N)c2cc1OC,55*,102,4,-5,·,-7
CCOC(=O)N1CCC(n2c(SCC(=O)N3CCC(C)CC3)nc3ccccc3c2=O)CC1,67*,104,-85,3,i,9
O=C(Nc1nnc(CCc2ccccc2)s1)c1ccccc1F,-4,111,0,-1,·,11
COC(=O)c1c(C)[nH]c(O)c1C=Nc1ccc(Oc2ccccc2)cc1,84*,98,3,-1,?,-12
CN(C(=O)COC(=O)c1ccc2c(c1)OCO2)C1CCS(=O)(=O)C1 (configuration not stated),11,99,23*,-2,i,-20
O=C1NC(c2cccs2)Nc2ccccc21 (configuration not stated),66*,103,1,1,i,-19
O=C(N/N=C/c1cc([N+](=O)[O-])ccc1O)c1cccc(NC(=O)c2cccc(Cl)c2)c1,56*,120,2,0,·,-25
O=S(=O)(c1ccccc1)c1cc(O)ccc1O,41,107,-1,-1,·,-6
C/C(=N\NC(=O)CO/N=C(\C)c1cccs1)c1ccc(N)cc1,-4,111,4,2,i,-1
CCc1ccc(O)c(N=Cc2cccc(C)c2O)c1,60*,91,-2,-4,i,-10
SMILES,H9c2 protect,CR mimetic SO,V-ATPase pHluor,beta cell repl,HSV augment,pCIP destab
Cc1nc(SCC(=O)NCC2CCCO2)c2c(C)c(C)sc2n1 (configuration not stated),0,107,13*,1,·,·
O=C1CCN(S(=O)(=O)c2cccs2)c2ccc(C(F)(F)F)cc2N1,10,100,1,-3,i,3
CCCNS(=O)(=O)c1ccc2c(c1)n(C)c(=O)n2C,7,101,-3,-2,i,-7
O=C(Oc1ccc(N(Cc2cccs2)C2=NS(=O)(=O)c3ccccc32)cc1)c1ccccc1Cl,75*,108,1,3,i,-7
CN(CC(=O)Nc1cccc(F)c1)C(=O)CCc1nc2ccccc2c(=O)[nH]1,65*,111,-4,-4,·,·
CCc1noc(C)c1C(=O)OCC(=O)c1ccccc1OC,0,105,-1,5,·,-14
C[C@H]1CN([C@@H](C)CO)C(=O)CCCn2nncc2CO[C@H]1CN(C)C(=O)c1ccc2ccn(C)c2c1,1,·,-1,·,·,·
COc1ccc(-c2csc(NC(=O)CCn3cnc4ccccc4c3=O)n2)cc1OC,58*,110,-1,0,i,-25
CN(CC(=O)Nc1ccc(F)cc1)C(=O)CN1C(=O)NC2(CCCCC2)C1=O,1,104,4,-3,·,·
Fc1ccc(N2CCN(c3ncnc4c3nnn4Cc3ccccc3Cl)CC2)cc1,-7,90,2,-4,i,·
CC(C)(C)c1cc(C(=O)N/N=C/c2ccccc2O)n(-c2ccccc2)n1,51*,93,-3,0,i,-8
COc1ccccc1C(=O)N(NC(=O)Oc1ccccc1)C(C)(C)C,0,94,2,-1,i,-11
COc1cccc(/C=N/Nc2nn3cnnc3c3ccccc23)c1O,50*,102,-2,2,·,-5
O=C(N/N=C/c1cn(-c2ccccc2)nc1-c1cccs1)c1ccccc1F,76*,109,-3,-5,i,7
O=C(O)CCC(=O)c1ccc(C2CCCCCC2)cc1,-1,·,·,·,·,·
O=C(/C=C/c1ccccc1Cl)OCC(=O)c1ccc[nH]1,-11,118,-1,1,·,·
Cc1ccc(SCCC(=O)N2CCCC2)cc1,-1,102,2,0,i,-5
CCCCNC(=O)c1nc(C2CCN(S(=O)(=O)c3ccccc3C(F)(F)F)CC2)oc1-c1ccccc1,4,·,·,·,·,·
CNS(=O)(=O)c1ccc2nc(NC(=O)/C=C/c3ccco3)sc2c1,64*,97,1,-1,i,-15
